Screening results as filed in PubChem.
HT1080-NT tox – qHTS for induction of synthetic lethality in tumor cells producing 2HG: qHTS for the HT-1080-NT fibrosarcoma cell line. HT-1080-NT fibrosarcoma viability, CellTiter-Glo ATP luminescence, 48 h. Potency, µM (top dose mostly 46.1 µM), usual class: cytotoxic. actives 1.6% (n = 360,000);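 further: NT is the 2HG producing partner of a matched IDH1 knockdown line; nearly all actives have a fitted effect of over 55% in size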
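Fibrosarcoma NT cells, 750 per well in 5% FBS RPMI, were exposed to compound for 48 hours. Viability: CellTiter-Glo luminescence.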
HT1080 IDH1KD tx – qHTS for induction of synthetic lethality in tumor cells producing 2HG: qHTS for the HT-1080-IDH1KD cell line; AID 686971, 2013; Potency, µM (highest dose often 46.1 µM), usual class: cytotoxic; actives 2% (n = 360,000); HT-1080 IDH1 knockdown viability, ATP luminescence, 48 h
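Cytotoxicity counter-line: IDH1KD HT-1080, 48 h, CellTiter-Glo. Curves classed by r2, magnitude and activity.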
KB-3-1 cytotox – qHTS assay for MDR1-selective chemotherapeutics: Primary screen using the parental adenocarcinoma cell KB-3-1; KB-3-1 viability, CellTiter-Glo ATP luminescence, 72 h; Potency, µM (highest dose often 46.1 µM), usual class: cytotoxic; actives 1.4% (n = 400,000); AID 1347075, 2019; further: nearly all actives have a fitted effect of over 60% in size
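Luminescent ATP read-out (CellTiter-Glo) measures survival of drug-naive KB-3-1 cells after 72 h compound exposure at 37 °C. Titration series was screened from lowest to highest concentration, with DMSO vehicle plates as background controls.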
KB-V1 MDR tox – qHTS assay for MDR1-selective chemotherapeutics: Primary screen using the drug-selected MDR subline cells KB-V1; KB-V1 MDR cells viability, CellTiter-Glo, 72 h; Potency, µM (doses to about 46.1 µM), usual class: cytotoxic; actives 3.4% (n = 400,000); AID 1347076, 2019; further: nearly all actives have a fitted effect of over 60% in size
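In this primary screen, KB-V1 cells overexpressing P-gp are incubated with library compounds (lowest to highest concentration) for 72 h at 37 degrees C before a luminescent ATP viability read.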
MCF10A rerep – A quantitative high throughput screen for small molecules that induce DNA re-replication in MCF 10a normal breast cells; MCF 10A DNA re-replication, Hoechst nuclear intensity, 48 h; Potency, µM (top dose mostly 46.1 µM), most hits filed as activators; actives 2.9% (n = 350,000); AID 624296, 2012; further: nearly all actives have a fitted effect of over 50% in size
SW480 rerep – A quantitative high throughput screen for small molecules that induce DNA re-replication in SW480 colon adenocarcinoma cells. SW480 DNA re-replication, Hoechst DNA content imaging, 48 h. Potency, µM (doses to about 46.1 µM), actives largely listed as activators. actives 1.8% (n = 340,000); further: nearly all actives have a fitted effect of over 55% in size
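250 cells/well; 23 nL cpd via pin tool; 48 hr, 37 C, 5% CO2; Hoechst 40 min; imager read of total nuclear intensity, ex 405/em 500-530 nm.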
Hits are given with their value; n = inactive; u = inconclusive; x = no result shown; [ ] = dose if it differs, or a comment. Only some compounds are listed: those with a hit (about 7.9% of all), similar ones and a draw of the others. The call rests on the fitted dose curve; in most records, active means well fitted curve in the direction sought with a large enough effect; inconclusive means small, poorly fitted or top-dose-only effect, or another doubt; inactive means no such curve, though single readings can be large; an effect the other way counts as inactive or inconclusive.

SMILES	HT1080-NT tox	HT1080 IDH1KD tx	KB-3-1 cytotox	KB-V1 MDR tox	MCF10A rerep	SW480 rerep
CCN1CSC(=S)N(Cc2ccccc2)C1	n	n	u	n	u	18.4µM
COCC(=O)N/N=C/c1c(C)[nH]n(-c2ccccc2)c1=O	n	n	n	n	n	u
O=C(/C=C/c1ccc(F)cc1)NC(=S)NNC(=O)c1cnccn1	n	n	5.8µM	u	n	n
O=S(=O)(c1ccc(Cl)cc1)N1CCC(O)(CN2CCN(Cc3ccccc3)CC2)CC1	n	n	n	n	20µM	n
COc1cccc2sc(Nc3nnc(-c4cccs4)o3)nc12	n	u	u	u	23.1µM	n
c1ccc(CN2CCC3(CCCc4ccccc43)CC2)cc1	u	16µM	n	u	n	n
O=C(O)c1cccc(-c2ccc(/C=N/Nc3ccc([N+](=O)[O-])cc3)o2)c1	n	n	n	n	18µM	u
O=C(Nc1cccc(S(=O)(=O)C(F)F)c1)c1ccc(S(=O)(=O)N2CCCCC2)cc1	u	u	u	u	n	n
C(=C\c1ccccc1)/C=N/Nc1nc2ccccc2[nH]1	u	u	15µM	n	4.6µM	u
Brc1ccc(-c2ccc(/C=N/Nc3nncc(-c4ccccc4)n3)o2)cc1	n	n	u	n	n	n
COc1ccc(NC(=O)COC(=O)c2ccc(S(=O)(=O)N3CCCCC3)cc2)c(OC)c1	n	n	n	n	x	x
CC[N+]1(CC(=O)c2ccc(I)cc2)CCCCC1	x	x	n	n	x	x
CN1CCN(c2ccc(NC(=O)c3ccc(-c4ccccc4F)o3)cc2)CC1	n	n	n	u	n	n
Cc1ccccc1OCC(O)CNC1CCC(NCC(O)COc2ccccc2C)CC1 (configuration not stated)	2.9µM	2.3µM	3.3µM	18µM	u	4.1µM
COCCCn1c(=N)c(C(=O)NCC2CCCO2)cc2c(=O)n3cc(C)ccc3nc21 (configuration not stated)	x	x	n	u	x	x
CC1(C(=O)Nc2ccc3c(c2)OCO3)Cc2c(-c3cccc(C(F)(F)F)c3)ccnc2O1 (configuration not stated)	u	11.6µM	u	u	x	x
O=C/C(=C\Nc1ccccn1)c1nc2ccccc2o1	n[9.24 µM]	u	n	n	21µM	u
COc1ccc2nc(NC(=O)c3cc(C)oc3C)sc2c1	n	n	u	u	n	n
COc1ccc(-c2csc(N(CCCN(C)C)C(=O)c3ccc(Br)cc3)n2)cc1	20.6µM	20.6µM	n	u	n	n
CC(C)N(C)C1CCN(S(=O)(=O)c2ccc3[nH]c(=O)ccc3c2)CC1	x	x	n	n	x	x
O=C(c1ccc([N+](=O)[O-])cc1)N(Cc1ccco1)c1ccccn1	x	x	n	n	x	x
COc1ccc2c(C)nc(Nc3nc(-c4ccccc4)cc(=O)[nH]3)nc2c1	u	u	4.61µM	u	4.61µM	3.66µM
COc1ccc2c(n1)Sc1nc3ccccc3nc1N2	n	n	n	n	20.6µM	u
CC(=O)Nc1cccc(C(=O)/C=C/c2ccc[nH]2)c1	n	n	n	n	n	n
Fc1cccc(F)c1/C=N/Nc1ccccn1	n	n	n	n	u	n
O=C(N/N=C/c1cn(-c2ccccc2)nc1-c1cccnc1)c1cccnc1	n	n	n	n	n	n
O=C(CSCc1nc2cccnc2n1C1CCCCC1)NCc1cccc(Br)c1	x	x	n	n	x	x
COc1ccc(S(=O)(=O)N2CCOCC2)cc1NC(=O)Cc1sc(C)nc1-c1ccc(F)cc1	n	n	u	11.6µM	n	n
COc1cccc(/C=C/C(=O)NNC(=O)CCN2CCN(Cc3ccccc3)CC2)c1	n	n	23.1µM	n	u	3.66µM
CCOc1ccc(-c2cc(C(=O)OC)nc3c2c(=O)n(C)c(=O)n3C)cc1	n	n	n	n	23µM	u
